Bioassay records: PubChem BioAssay, several laboratories
F508del corr: CFTR F508del correction in bronchial cells. CFBE cells, YFP halide quenching; stimulated with forskolin plus potentiator P3; % fluorescence drop versus neutral controls. activity (quench increase), % at 7.58 µM. actives 0.36% (n = 350,000). AID 720511;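 active means mean added fluorescence quench of at least 8% versus neutral control, with both replicates also reaching 8%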;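 further: cells transiently co-express mutant CFTR-F508del with the halide-sensitive YFP; corrector assay measuring rescue of mutant channel to the surface after 24 h compound exposure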
Jurkat NFkB inh: inhibitors of the PMA/ionomycin-induced NF-kB reporter in Jurkat cells | AID 435003 | actives 0.53% (n = 330,000) | PMA/ionomycin-induced NF-kB luciferase reporter, luminescence | inhibition, % at 4 µM; in the data active means inhibition above about 50%
697 NFkB inh: inhibitors of the PMA/ionomycin-induced NF-kB reporter in 697 B cells; 697 B-cell NF-kB luciferase reporter, 16 h; inhibition, % at 4 µM; actives 0.33% (n = 330,000); AID 435022; in the data active means inhibition above about 35%
HIF activator: HIF pathway transcriptional activation. U2OS HRE-luciferase reporter, luminescence; normalized: DMSO 0%, desferrioxamine 100%. activation, % at 7.5 µM (by protocol). actives 0.32% (n = 300,000). AID 1910;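 active means mean activation of at least 10% of the iron chelator positive control signal, with at least half of replicates also reaching 10%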
* marks the source's active call; other numbers are inactive results; / = no result shown. The list is not random: actives were taken first. Their share in the collection is about 0.93%.

SMILES	F508del corr	Jurkat NFkB inh	697 NFkB inh	HIF activator
Cc1c(C)c2c(OCC(=O)N3CCC(O)CC3)cc3c(c2oc1=O)CCC(C)(C)O3	9.2*	-4	-1	0
COC(=O)c1[nH]c2c(c1C)C(=O)CC(c1ccc(C)cc1)C2 (stereo not drawn)	/	20	2	0
CCCCNC(=O)Cc1ccc(C)cc1	/	-3	26	1
NS(=O)(=O)c1ccc(NNC(=O)c2ccc(Br)o2)c([N+](=O)[O-])c1	8.0*	7	-6	/
O=C(N/N=C(\c1ccccc1)c1ccccn1)c1cccc([N+](=O)[O-])c1	/	48	8	131*
O=C(c1ccc(F)cc1)N1C[C@H]2[C@@H](c3ccccc31)[C@@H](CO)N2Cc1ccc2c(c1)OCO2	2	/	/	/
COc1ccc(S(=O)(=O)Nc2ccc3c(c2)C(=O)N([C@@H](C)CO)C[C@@H](C)[C@H](CN(C)Cc2ccc(Oc4ccccc4)cc2)O3)cc1	10*	/	/	/
CCCNC(=O)c1ccc2c(=O)c(O)c(-c3cccc(Br)c3)[nH]c2c1	8.4*	3	-57	1
COc1ccc(S(=O)(=O)NCc2ccccn2)cc1NC(=O)c1ccccc1F	8.6*	50	10	0
C[C@H](CO)N1C[C@H](C)[C@@H](CN(C)S(=O)(=O)c2cn(C)cn2)Oc2ccc(NC(=O)CCCN(C)C)cc2C1=O	0	/	/	/
Cc1cccc2c(=O)n3c(cc12)-c1[nH]c2ccccc2c1CC3	2	/	/	/
COc1cccc(NC(=O)N2CC3(C2)[C@@H](c2ccccc2)[C@@H](CO)N3C(=O)C2CCC2)c1	-1	/	/	/
Cc1nn(C)cc1NC(=O)C[C@@H]1CC[C@@H]2[C@@H](COc3ccc(NC(=O)C4CCC4)cc3C(=O)N2C)O1	3	/	/	/
COc1cccc(C(=O)SC2=NCCS2)c1	1	1	-7	327*
Cn1cccc1-c1cc(C(=O)N/N=C/c2ccccc2Cl)[nH]n1	1	-48	-44	0
O=C(Nc1ccn(CCCNC2CCN(Cc3ccccc3)CC2)c(=O)n1)OCc1ccccc1	9.0*	/	/	/
COc1ccc(/C=N/NC(=O)c2ccoc2C)cc1O	/	-22	-10	261*
CCCC(=O)N1CC2(CN(C(=O)NC(C)C)C2)c2c(n(C)c3cc(OC)ccc23)[C@H]1CO	0	/	/	/
COc1ccc(/C=C2\SC(=Nc3ccccc3)NC2=O)cc1	/	9	8	0
CNc1nc(-c2ccccn2)nnc1-c1ccccc1	/	-8	2	14*
COc1ccc(N2C(=O)CC(c3cc(OC)c(OC)c(OC)c3)CC2=O)cc1	2	17	-9	0
COc1ccc(C(C)=O)cc1COc1ccccc1[N+](=O)[O-]	3	22	7	-2
O=C(C[C@@H]1CC[C@H](NC(=O)Nc2cc(F)ccc2F)[C@@H](CO)O1)Nc1ccccc1	-1	/	/	/
CCCCC(=O)NC(c1ccccc1)c1ccc2cccnc2c1O (stereo not drawn)	4	42	-10	48*
CN(C[C@H](Cc1ccccc1)N(C[C@H](Cc1ccccc1)N(CCC(C)(C)C)N=O)N=O)N=O	8.8*	-6	6	0
SMILES	F508del corr	Jurkat NFkB inh	697 NFkB inh	HIF activator
Cc1cnc(NC(=O)CCc2ccccc2)s1	8.9*	20	-32	5
O=C1C(c2cc(=O)c3ccccc3[nH]2)=C(O)c2ccccc21	/	-53	-115	2
O=c1oc2cc([N+](=O)[O-])ccc2nc1/C=C(\O)c1cccc(Br)c1	-1	6	-6	16*
O=C(/C=C/Nc1ccc(F)c(F)c1)c1ccc(Br)cc1	/	-126	-139	3
COc1ccc2[nH]c(C)cc(=O)c2c1	/	10	22	0
O=C(Nc1cccc(C2=NCCN2)c1)Nc1cccc(C2=NCCN2)c1	8.3*	11	4	/
CCOc1ccccc1N1CCN(C(=S)NC(=O)C23CC4CC(CC(C4)C2)C3)CC1	/	7	8	404*
O=C(C[C@H]1C[C@H]2c3cc(NC(=O)NC4CCCC4)ccc3O[C@H]2[C@@H](CO)O1)NCc1ccccn1	0	/	/	/
CCOc1ccc(S(=O)(=O)N2CCOCC2)cc1NC(=O)CSCC(=O)Nc1ccc(OC)cc1	20*	/	/	/
COc1ccc2c3c(n(C)c2c1)[C@@H](CO)NCC31CCN(C(=O)c2ccc(F)cc2)CC1	-1	/	/	/
O=C(CSc1ccc2ccccc2n1)N/N=C/c1ccccc1O	0	-7	-10	0
Clc1ccc(/C=N/NC2=Nc3cccc4cccc2c34)cc1	/	-77	-120	1
CCOc1ccccc1C1CC(=O)NC2=C1C(=O)CCC2 (stereo not drawn)	/	47	-22	1
COc1cc(OC)c2c(-c3cccc(-c4sccc4C(C)=O)c3)cc(=O)oc2c1	9.7*	/	-9	/
CCC(=O)Nc1ccc2c(c1)C(=O)N(C)C[C@H](OC)[C@@H](C)CN(C(=O)c1ccc(F)cc1)[C@@H](C)CO2	-5	/	/	/
CN1/C(=C\C=C2/SC(=S)NC2=O)C(C)(C)c2ccccc21	25*	29	-42	0
COc1cccc(NC(=O)c2cnc(SCC(=O)NCc3ccc4c(c3)OCO4)n(C)c2=O)c1	8.1*	-20	-8	1
COCC(=O)N1C[C@H](C)[C@@H](OC)CN(C)C(=O)c2cc(NC(=O)Nc3cccc(F)c3)ccc2OC[C@H]1C	0	/	/	/
CCc1nc(C)cn1S(=O)(=O)c1ccc2c(c1)OCCO2	8.9*	/	/	/
CC(C)(CNC(=O)c1cccs1)N1CCOCC1	-4	-8	14	/
CCC(=O)N1C[C@H](C)[C@@H](OC)CN(C)C(=O)c2cc(NC(=O)NC3CCCC3)ccc2OC[C@@H]1C	0	/	/	/
COc1ccc(CN2CCNC(=O)C2CC(=O)N(C)CC2CCOCC2)cc1OC (stereo not drawn)	-3	18	0	26*
Cc1ccc(OCCC(=O)NNC(=O)c2ccc(Br)cc2)cc1	8.6*	8	10	/
O=C(Cc1ccccc1)N1CC(=O)N2[C@H](CO)[C@@H](c3ccc(-c4ccccc4)cc3)[C@@H]2C1	12*	/	/	/
C[C@@H]1CN([C@@H](C)CO)S(=O)(=O)c2ccc(-c3ccc(F)cc3)cc2O[C@@H]1CN(C)C(=O)Nc1ccc(F)cc1	0	/	/	/
SMILES	F508del corr	Jurkat NFkB inh	697 NFkB inh	HIF activator
Cc1cc(C(C)(C)C)ccc1OCCN(C)C	/	-2	21	0
CC(=NNC(=S)N1CCCCC1)c1cccc(C)n1	12*	/	/	/
COc1ccc(S(=O)(=O)Nc2ccc3c(c2)C(=O)N([C@H](C)CO)C[C@@H](C)[C@@H](CN(C)Cc2ccc(Cl)c(Cl)c2)O3)cc1	13*	/	/	/
COc1ccc2nc(NC(=S)NC(=O)c3ccco3)sc2c1	/	-77	-183	2
O=C(N/N=C/c1ccccc1O)c1ccc2c(c1)OCO2	5	-34	-166	9.7*
CCS(=O)(=O)N1CCC2(CC1)CN(CC1CCOCC1)[C@H](CO)c1c2c2ccc(OC)cc2n1C	1	/	/	/
